Values joined by “and” are separate entries in the source; they are usually repeats but may differ in a detail not shown here. Equal entries are not always repeated. Records with an inconclusive call do not appear. Entries that show only a call come without a potency. The source holds several records for some structures; these can differ, active in one and inactive in another. Active and inactive are the calls of the source. Calls come from the whole dose curve; as a rule, active = well fitted activation curve with a large enough effect in the repeat runs; inconclusive = weak or mixed curves; inactive = flat fitted curve, though single readings scatter.
Assay: A CellTox Green Cytotoxicity Assay to monitor cytotoxicity in HepG2 cells - 40 hour (AID 1224879); note: nearly all actives have a fitted effect of over 40% in size
Conditions: CellTox Green fluorescence; series mostly up to 76.8 µM; cytotoxicity increase: at the top concentration
Excerpt: National Center for Advancing Translational Sciences [NCATS]
NIH Chemical Genomics Center [NCGC]
U.S. Environmental Protection Agency [EPA]
National Institutes of Environmental Health Sciences [NIEHS]
National Toxicology Program [NTP]
Cell-based models are critical for drug discovery. Determining the natural cytotoxic effects resulting from test compounds is an essential research activity. A CellTox Green Cytotoxicity Assay to monitor cytotoxicity in real time of continues cell culture during 40 hours of the compound treatment was used to screen Tox21 10K library compounds in HepG2 cells. CellTox Green Cytotoxicity Assay is a nonlytic, homogeneous, biofluorescent method to measure cytotoxicity in cell culture after experimental manipulation. The assay system uses a proprietary asymmetric cyanine dye that is excluded from viable cells but preferentially stains the dead cell's DNA. […] Viable cells produce no appreciable increases in fluorescence. Therefore, the fluorescence signal produced by the binding interaction with dead cell DNA is proportional to cytotoxicity.
The mixture of HepG2 cell suspension and reagents were dispensed at 600cells/6 ul/well in 1536-well tissue culture treated black solid bottom plates using a Multidrop dispenser. After the assay plates were incubated at a 37 C/5% CO2 incubator for 5 hours, 23 nL of compounds dissolved in DMSO, positive and negative controls was transferred to the assay plate by a pintool work station. The plates were incubated at 37 C for 40 hours. The fluorescence intensity were measured at 0h, 8h, 16h, 24h, 32h and 40h time points using ViewLux plate reader during compound treatment.
In the case of `Cn1cnc2c1c(=O)[nH]c(=O)n2C`, the Potency is reported as “inactive”.
For `CCCCCCCC(=O)OCC(O)CO` (stereo not given), the “cytotoxicity increase” value was -11.9% (inactive).
With `C[C@]12CC[C@@H]3c4ccc(O)cc4C[C@@H](CCCCCCCCCS(=O)CCCC(F)(F)C(F)(F)F)[C@H]3[C@@H]1CC[C@@H]2O` (stereo not given in full) the Potency was “inactive”.
For `CC(C)(C)CC(C)(C)c1ccc(O)c(-n2nc3ccccc3n2)c1`, the Potency was “inactive”.
With `CCc1cc(C(N)=S)ccn1` the Potency was “inactive”.
With `COCCOCCOC` the Potency was “inactive”.
In the case of `CCn1cc(C(=O)O)c(=O)c2ccc(C)nc21`, the Potency is reported as “inactive”.
With `O=C(O)Cc1cccc2ccccc12` the Potency was “inactive”.
For `CCCCC/C(C=O)=C\c1ccccc1`, the Potency was “inactive”.
In the case of `CC(O)COc1ccccc1` (stereo not given), the Potency is reported as “inactive”.
In the case of `CCCCCCCCOc1ccc(C(=O)c2ccccc2)c(O)c1`, the Potency is reported as “inactive”.
In the case of `CC(C)=CCC/C(C)=C/CO`, the Potency is reported as “inactive”.
For `O=C1OC(c2ccc(O)cc2)(c2ccc(O)cc2)c2ccccc21`, the Potency was “inactive”.
In the case of `Cc1c(N(C)C)c(=O)n(-c2ccccc2)n1C`, the Potency is reported as “inactive”.
In the case of `Nc1ccc(N=Nc2ccccc2)c(N)n1`, the Potency is reported as 34.9 µM (active) and 17.4 µM (active) and 26.8 µM (active).
With `COc1ccccc1O` the Potency was “inactive”.
With `NC(=O)OCC(COC(N)=O)c1ccccc1` the “cytotoxicity increase” value was -1.39% [at 35.3 µM] (inactive).
For `COc1ccc(O)cc1`, the Potency was “inactive”.
With `C[C@]12C[C@H](O)[C@H]3[C@@H](CCC4=CC(=O)CC[C@@]43C)[C@@H]1CC[C@@H]2C(=O)CO` the Potency was “inactive”.
In the case of `COC(=O)c1ccc(C=O)cc1`, the Potency is reported as “inactive”.
With `CN(C)C=O` the Potency was “inactive”.
In the case of `CN/C(=C\[N+](=O)[O-])NCCSCc1ccc(CN(C)C)o1`, the Potency is reported as “inactive”.
With `COC(=O)C1CCC(C(=O)OC)CC1` (stereo not given) the Potency was “inactive”.
With `C/C=C/c1ccc(O)c(OC)c1` the Potency was “inactive”.
In the case of `Cc1cccc(Nc2cc(Cl)nc(SCC(=O)O)n2)c1C`, the Potency is reported as “inactive”.
For `CC(C)CC(C)CC(O)CC(C)C` (stereo not given), the “cytotoxicity increase” value was -3.25% (inactive).
With `O=C(O)CCCCC1CCSS1` (stereo not given) the Potency was “inactive”.
In the case of `Cc1cnc(NC(=O)C2=C(O)c3ccccc3S(=O)(=O)N2C)s1`, the Potency is reported as “inactive”.
For `N[C@@H](Cc1c[nH]c2ccccc12)C(=O)O`, the Potency was “inactive”.
In the case of `COC1=CC(=O)C[C@@H](C)[C@]12Oc1c(Cl)c(OC)cc(OC)c1C2=O`, the Potency is reported as 24.3 µM (active) and 21.9 µM (active) and 26.8 µM (active).
For `NC(=O)c1ccc([N+](=O)[O-])cc1Cl`, the Potency was “inactive”.
In the case of `C[C@]12CC[C@@H]3c4ccc(O)cc4CC[C@H]3[C@@H]1CCC2=O`, the Potency is reported as “inactive”.
With `CC(=O)OC/C=C(C)/C=C/C=C(C)/C=C/C1=C(C)CCCC1(C)C` the “cytotoxicity increase” value was 16.9% [at 35.3 µM] (inactive).
In the case of `O=c1c(-c2ccc(O)cc2)coc2cc(O)cc(O)c12`, the Potency is reported as “inactive”.
With `Cc1ccc(O)c(-n2nc3ccccc3n2)c1` the Potency was “inactive”.
For `NC(=O)NO`, the Potency was “inactive”.
In the case of `CC1=NN(c2ccccc2)C(=O)C1`, the Potency is reported as “inactive”.
With `NCCNc1cccc2ccccc12` the Potency was 53.6 µM (active) and inactive.
In the case of `CCCCOCCOCCOC(C)=O`, the “cytotoxicity increase” value is reported as 1.83% (inactive).
In the case of `CCCCCCCCCCCCCCCCCC(=O)OCC(O)CO` (stereo not given), the Potency is reported as “inactive”.

— PubChem BioAssay (Tox21)
Potency is the fitted concentration of half-maximal effect.
